High-throughput results (PubChem)
Most compounds without a hit are left out; they make up all but 9.9% or so of the library.
Tau fluor counter: counter-screen for tau fibril formation inhibitors; tau K18 P301L Alexa594 fluorescence, heparin fibrillization; AID 1463; hit rate 0.93% among 280,000; Potency, µM (titrated, usually from 57.7 µM); active means well fitted curve in the direction sought with a large enough effect; inconclusive means small, poorly fitted or top-dose-only effect, or another doubt; inactive means no such curve, though single readings can be large; an effect the other way counts as inactive or inconclusive; further: nearly all actives have a fitted effect of over 55% in size
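Human tau K18 P301L (15 uM unlabeled, 0.24 uM Alexa 594-labeled) in 100 mM sodium acetate pH 7 with 20 uM heparin, 6 hr at 37 C. ThT 30 uM added, 1 hr ambient; Alexa 594 FP and total fluorescence read at 555/632 nm.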
ALDH1A1 block: blocks purified human ALDH1A1 activity. hit rate 7.3% among 220,000. Purified ALDH1A1, NADH fluorescence, propionaldehyde substrate. P00352. Potency, µM (highest dose often 75.3 µM), hits mostly inhibitors
Target sequence (P00352 whole entry, looked up): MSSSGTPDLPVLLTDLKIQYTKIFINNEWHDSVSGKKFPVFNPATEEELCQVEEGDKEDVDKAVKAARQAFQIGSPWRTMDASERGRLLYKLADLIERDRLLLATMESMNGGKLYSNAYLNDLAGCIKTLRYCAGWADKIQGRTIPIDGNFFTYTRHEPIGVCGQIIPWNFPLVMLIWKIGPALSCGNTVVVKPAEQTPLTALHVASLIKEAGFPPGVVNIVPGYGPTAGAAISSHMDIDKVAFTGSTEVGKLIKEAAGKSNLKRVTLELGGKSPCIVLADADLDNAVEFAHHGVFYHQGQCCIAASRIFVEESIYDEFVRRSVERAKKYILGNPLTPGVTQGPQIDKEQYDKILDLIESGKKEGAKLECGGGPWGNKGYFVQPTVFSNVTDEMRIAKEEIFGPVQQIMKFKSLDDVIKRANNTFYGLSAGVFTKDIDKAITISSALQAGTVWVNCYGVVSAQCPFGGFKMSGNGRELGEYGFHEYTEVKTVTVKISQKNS
Tau fibril FP: blocks human tau fibril formation measured by polarization; P10636; K18 P301L tau heparin fibrillization, Alexa594 FP, 6 h; Potency, µM (titrated, usually from 57.7 µM), actives largely listed as inhibitors; hit rate 0.39% among 280,000; AID 1468; active means well fitted curve in the direction sought with a large enough effect; inconclusive means small, poorly fitted or top-dose-only effect, or another doubt; inactive means no such curve, though single readings can be large; an effect the other way counts as inactive or inconclusive; further: nearly all actives have a fitted effect of over 55% in size
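K18 P301L tau (15 uM unlabeled/0.24 uM Alexa 594-labeled, final) + compound + heparin 20 uM final; 100 mM NaOAc pH 7; 6 hr 37 C; ThT 30 uM final added, 1 hr RT; FP ex 555/em 632 nm.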
KDM4E inh: JMJD2E (human) inhibition; B2RXH2; JMJD2E catalytic domain, FDH-coupled NADH fluorescence (FDH is formaldehyde dehydrogenase); Potency, µM (top dose mostly 57.1 µM), most hits filed as inhibitors; hit rate 1.6% among 230,000; AID 2147; further: nearly all actives have a fitted effect of over 50% in size
Tau ThT inhib: blocks human tau fibril formation measured by thioflavin T | recombinant tau K18 P301L, heparin-induced fibrillization, ThT fluorescence | Potency, µM (top dose mostly 57.4 µM), actives largely listed as inhibitors | hit rate 2.1% among 270,000; active means well fitted curve in the direction sought with a large enough effect; inconclusive means small, poorly fitted or top-dose-only effect, or another doubt; inactive means no such curve, though single readings can be large; an effect the other way counts as inactive or inconclusive; further: nearly all actives have a fitted effect of over 55% in size
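Fibril formation assay: tau K18 P301L at 15 uM with trace Alexa 594 label, heparin inducer 20 uM, pH 7 sodium acetate buffer, 37 C for 6 hr; endpoint ThT signal.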
HPGD inh: HPGD (human) dehydrogenase inhibition | P15428 | purified HPGD, NADH fluorescence kinetic, PGE2 substrate | Potency, µM, usual class: inhibitors | hit rate 4.3% among 150,000 | AID 894
Target sequence (P15428 whole entry, looked up): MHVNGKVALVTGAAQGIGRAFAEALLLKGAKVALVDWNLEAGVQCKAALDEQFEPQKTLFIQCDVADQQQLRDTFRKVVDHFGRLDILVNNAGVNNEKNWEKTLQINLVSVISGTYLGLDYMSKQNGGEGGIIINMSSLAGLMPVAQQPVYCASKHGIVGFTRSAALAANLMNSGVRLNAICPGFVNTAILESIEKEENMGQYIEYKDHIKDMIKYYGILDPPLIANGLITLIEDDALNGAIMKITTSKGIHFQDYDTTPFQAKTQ
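NADH formation kinetics: reaction with 30 uM PGE2 and 1 mM NAD+ (final), 20 nM enzyme, Tris-HCl pH 8 with Tween 20, after 15 min compound preincubation at room temperature. Fluorescence change, last versus first of five reads.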
A number is an active result; i = inactive; ? = inconclusive; nt = not tested or not shown; [ ] = another dose, or the depositor's remark. Unless noted, the call rests on the fitted dose curve; in most records, active means well fitted inhibition curve with a large enough effect (not every such curve was filed as active); inconclusive means small, poorly fitted or top-dose-only effect, or another doubt; inactive means no such curve, though single readings can be large or run the other way.

SMILES	Tau fluor counter	ALDH1A1 block	Tau fibril FP	KDM4E inh	Tau ThT inhib	HPGD inh
COc1ccc(C(=O)/C=C/Nc2ccc(S(=O)(=O)Nc3nc(C)cc(C)n3)cc2)cc1OC	i	?	i	?	?	?
O=C(O)CSc1nnc(COc2ccc([N+](=O)[O-])cc2)n1-c1ccccc1	i	20µM	i	i	i	nt
COc1ccc(C(C)C)cc1S(=O)(=O)NCCc1c(C)[nH]c2c(Cl)cccc12	?	nt	i	nt	?	nt
CCOC(=O)Nc1cc(Br)c2c(c1)OCCO2	i	i	i	i	i	14.1µM
O=C(COc1ccccc1O)N1CCN(C(=O)c2ccco2)CC1	i	i	i	i	i	i
CCN(CC)S(=O)(=O)c1ccc(Cl)c(C(=O)N2CCc3ccccc32)c1	i	?	i	i	i	i
O=C(C1CC1)N1CCc2cc(Br)cc(S(=O)(=O)NCc3ccc4c(c3)OCO4)c21	i	10µM	i	i	i	i
Cc1ccc2c(c1)C(N1CCN(C)CC1)=Nc1cccnc1N2	i	i	i	i	i	i
CNS(=O)(=O)c1ccc(OC)c(-c2nnc3c4ccccc4c(C)nn23)c1	i	?	i	i	i	15.8µM
Clc1ccccc1N/N=C/c1ccc2c(c1)OCO2	?	?	i	?	?	?
O=C(CN1CCc2ccccc21)Nc1ccc2c(c1)OCO2	?	13µM	i	i	?	i
COC(=O)c1cc(=O)[nH]c(SCc2cccc(C)c2)n1	i	i	i	i	i	i
CCn1c(SCC(=O)N/N=C/C=C/c2ccccc2[N+](=O)[O-])nnc1-c1ccc(Cl)cc1	i	4.47µM	i	i	?	i
Cc1ccc(-c2nc(CN3CCCCC3)cc(CN3CCCCC3)c2O)cc1	i	?	i	?	i	nt
COc1ccc(Nc2c([N+](=O)[O-])ccc3c2=NC2(CCCCC2)N=3)cc1	?	7.1µM	?	?	16µM	nt
Oc1ccc(Cl)cc1N=Cc1sc2ccccc2c1Cl	i	?	i	?	i	nt
CC(=C/C=C/C(C)=C/C=C/C=C(C)/C=C/C=C(C)/C=C/C(=O)O)/C=C/C(=O)O	nt	i	nt	nt	nt	i
CCOC(=O)c1ccccc1NC(=O)N1CC(C)Oc2ccc(C)cc21 (stereo unspecified)	2.8µM[quencher]	nt	?	nt	i	nt
Cc1nnc(SCc2cc(=O)[nH]c(=S)[nH]2)s1	i	12.6µM	i	i	i	nt
CC1=C(C(=O)c2ccccc2)C(c2ccc(O)cc2)NC(=S)N1 (stereo unspecified)	i	nt	i	i	i	nt
COc1ccc(CNC(=O)c2ccc3c(c2)NC(=O)C(C)S3)cc1 (stereo unspecified)	i	10µM	?	i	?	nt
CC(C)c1ccc(NC(=O)CCS(=O)(=O)c2cccc3nonc23)cc1	?	nt	i	nt	i	nt
CC(C)NC(=O)N1CC[C@@]2(CCCN(C(=O)c3cc(C(F)(F)F)cc(C(F)(F)F)c3)C2)C1	nt	i	nt	nt	nt	i
CC1NC2(C(=O)N(Cc3ccccc3)c3ccccc32)C2C(=O)N(c3ccccc3)C(=O)C12 (stereo unspecified)	i	14µM	i	i	i	i
CCOc1ccc(C2C(C(=O)C3CC3)N3C=C(C#N)C=CC3C2(C#N)C#N)cc1 (stereo unspecified)	i	?	?	?	15.8µM	i
SMILES	Tau fluor counter	ALDH1A1 block	Tau fibril FP	KDM4E inh	Tau ThT inhib	HPGD inh
COc1cccc(/C=N/NC(=O)NC2CCCCC2)c1O	i	nt	i	22.4µM	i	nt
O=C(O)C1CC(O)CN1c1nc(Cl)ccc1[N+](=O)[O-] (stereo unspecified)	i	i	i	i	i	nt
N#Cc1c(SCC(N)=O)nc2c(c1-c1ccncc1)CCCC2	i	i	i	i	i	nt
O=C(c1ccc(COc2ccccc2[N+](=O)[O-])o1)N1CCCCCC1	i	i	i	i	i	25.1µM
Cc1cc2c(cc1C)NC(c1c(C)n(C)n(-c3ccccc3)c1=O)C1=C(CC(C)(C)CC1=O)N2 (stereo unspecified)	i	22µM	i	?	?	i
CCc1nc2ccc(C)cc2c(C(=O)NC2CCCCC2C)c1C (stereo unspecified)	i	i	i	i	i	i
O=C(CNS(=O)(=O)c1ccccc1)NCC(=O)OCc1ccc(C(=O)c2ccccc2)cc1	i	i	i	i	i	20µM
O=C(COC(=O)c1ccc([N+](=O)[O-])s1)Nc1ccc(Cl)cn1	i	?	i	i	?	i
c1ccc2c(NCCN3CCOCC3)nc(-c3ccoc3)nc2c1	nt	i	nt	nt	nt	nt
Cc1ccc(NC(=O)N2CCCN(Cc3ccc(F)cc3)C2)cc1C	i	i	i	i	i	i
COc1ccc(-c2ccc(-c3cc(=O)oc4cc(OC)c(OC)c(OC)c34)cc2)cc1	i	i	i	nt	i	i
CCc1ccc(Nc2ccc(C(N)=O)cc2[N+](=O)[O-])cc1	?	i	i	i	13µM	i
O=S(=O)(c1ccc(Cl)cc1)c1nc(-c2ccccc2Br)oc1N1CCOCC1	i	nt	i	nt	i	nt
Cc1ccc([C@H]2C(C#N)=C(N)Oc3cc(C)oc(=O)c32)o1	i	?	i	?	?	nt
CCC(C)c1ccccc1NC(=O)COC(=O)CCc1cc(OC)c(OC)c(OC)c1 (stereo unspecified)	i	i	i	i	i	i
CCOCCCNC(=O)CN1C(=O)CSc2cc(S(=O)(=O)N3CCCCCC3)ccc21	i	10µM	i	i	?	nt
CC(C)CO/N=C1/C[C@@H](O)[C@@H](O)[C@@H]2[C@H]3C(=O)N(c4ccc(F)cc4F)C(=O)[C@@H]3CC[C@H]12	i[11.6 µM]	i[13.5 µM]	i[11.6 µM]	nt	i[11.5 µM]	nt
O=C(NNC(=S)Nc1ccc(Br)cc1Cl)c1ccncc1	i	17.8µM	i	i	?	i
CSc1cccc(NC(=O)OC2CCCCCCCCCCC2)c1	i	i[13.5 µM]	?	i	nt	i
CCc1cc(-c2n[nH]c(C)c2Oc2ccc(C(C)C)cc2)c(O)cc1O	7.08µM[quencher]	?	?	i	28.2µM	?
N#Cc1c(NC(=O)CN2CCN(C(=O)c3ccco3)CC2)sc2c1CCCCC2	i	7.08µM	i	i	i	8.91µM
COc1ccc(C(=O)N(Cc2ccco2)C(C(=O)NC2CCCC2)c2ccc(O)cc2)cc1OC (stereo unspecified)	i	22µM	i	i	i	i
O=C(CC1Oc2ccccc2NC1=O)NCc1ccccc1 (stereo unspecified)	i	i	i	i	i	i
Cc1ccccc1Cn1c(SCc2ccc(C(=O)NCCc3ccccc3)cc2)nc2ccncc21	i	nt	i	nt	i	nt
COc1ccc(S(=O)(=O)c2c(Nc3c(C)cccc3C)sc(C(=O)c3ccc4c(c3)OCO4)c2N)cc1	i	nt	i	nt	i	nt
SMILES	Tau fluor counter	ALDH1A1 block	Tau fibril FP	KDM4E inh	Tau ThT inhib	HPGD inh
O=C(Cn1nc(-c2ccccc2)ccc1=O)Nc1ccc(N2CCN(C(=O)c3cccs3)CC2)cc1	i	i	i	i	?	nt
COc1cccc(C(=O)Nc2ccc(C(=O)O)cc2)c1	i	i	i	i	i	nt
CC(C)(C)Nc1nc(SCC(=O)Nc2ccccc2)nc(N2CCOCC2)n1	?	?	i	i	?	nt
Cc1c(Cl)cccc1NC(=O)Nc1ccc2snnc2c1	10µM[quencher]	nt	18µM	nt	?	nt
Cc1ccc(S(=O)(=O)Nc2cc(C(=O)NCCN3CCCC3)ccc2N2CCCCC2)cc1	i	?	i	i	i	i
CC(C)(C)C1CCc2c(sc(NC(=O)C3CC=CCC3C(=O)O)c2C#N)C1 (stereo unspecified)	i	7.08µM	i	i	i	15.8µM
CCOC(=O)c1sc(NC(=O)CSc2nnc(-c3ccco3)n2CC)c(C(=O)OCC)c1C	i	?	i	i	?	?
COCC(C)NC(=O)c1ccc(N(C)C)cc1 (stereo unspecified)	i	8.9µM	i	i	i	22µM
COc1ccc(C(=O)N/N=C/C2CC=CCC2)cc1OC (stereo unspecified)	i	?	i	i	i	nt
